The assay deals with Genome polyprotein (Dengue virus type 2 (strain 16681-PDK53)) (UniProt P29991). The experiment in a line: Dengue-2 NS5 methyltransferase inhibitors, primary screen, biochemical, confirmation dose response (AID 588689). The following applies: Dengue-2 NS5 methyltransferase capping enzyme assay, at 25 µM, stronger effect = higher value.
Where [1] appears, read: measured here: pilot screen replicate inhibition.

Hit rate of the full screen: of about 340,000 compounds, about 1,000 (0.29%) were called active. Rule as the data show it: inconclusive = inhibition above about 29% without an active follow-up result; inactive = below that. A selection follows. Measured potencies and affinities stand elsewhere.

Results on 85 molecules are retold here after PubChem BioAssay AID588689 (Southern Research Specialized Biocontainment Screening …, 2011).

In the case of `COC(=O)c1ccc(NC(=O)CCCCCn2nnc3ccccc3c2=O)cc1`, the inhibition is -0.65% (inactive).
Still for that read-out and setting: next, `O=C1CN(C(=O)N[C@@H](Cc2ccccc2)C(=O)N[C@H](Cc2ccccc2)C(=O)O)c2ccccc2N1`: -2.17% (inactive); `COc1cc(OC)cc(N(C(=O)C2COc3ccccc3O2)C(C(=O)NC2CCCCC2)c2ccc(O)cc2)c1` (stereo not given): -5.19% (inactive).
Still for that read-out and setting: next, `COc1ccccc1NC(=O)Nc1ccccc1C(N)=O`: -5.31% (inactive).
Regarding `CCOc1ccc(C(=O)N/N=C/c2ccc(-c3ccc(S(=O)(=O)Nc4ncccn4)cc3)o2)cc1`, the inhibition was 0.82% (inactive).
Same read-out and setting: the same measure for `NC(=O)N/N=C/c1ccc(-c2ccc(S(=O)(=O)Nc3ncccn3)cc2)o1`: -2.88% (inactive); for `CCOC(=O)CC(=O)CSc1ccc2nnc(-c3ccc(F)cc3)n2n1`: 0.81% (inactive).
On the same count and under the same terms, the same measure for `CC(C)CCN1CN(S(=O)(=O)c2cccs2)c2nc3ccccc3nc21`: -2.77% (inactive); for `COc1cc(NC(=S)NN2CCN(C)CC2)cc(OC)c1`: -3.9% (inactive).
Same read-out and setting: next, `N#C/C(=C\C=C\c1ccccc1[N+](=O)[O-])c1nc(-c2ccc3c(c2)OCO3)cs1`: -0.69% (inactive); `COc1ccc(-c2cc(C(F)(F)F)n3nc(C(=O)NCc4ccco4)cc3n2)cc1`: -2.82% (inactive); `Cc1ccc(N2C(=O)c3sc4nnc(C)c(=O)n4c3C2=O)cc1`: 0% (inactive).
Take `CCc1ccc(N2C(=O)c3sc4nnc(C)c(=O)n4c3C2=O)cc1`: the inhibition is -0.68% (inactive). Further, under setting [1], the inhibition came to 5.46%.
For the molecule `Cc1ccc(S(=O)(=O)N2CCCCC2)cc1NC(=O)c1ccco1`, the inhibition is -2.75% (inactive).
Still for that read-out and setting: next, `Cc1ccc(C)c(OCc2cc(C(=O)NC(C)c3cnn(C)c3)no2)c1` (stereo not given): -5% (inactive); `CCOC(=O)N1CCC(Nc2c(-c3ccc(C)c(C)c3)c(=O)c2=O)CC1`: -8.18% (inactive); `COc1ccc(S(=O)(=O)Nc2cccc3c2O[C@H](CN(C)C(=O)Nc2ccc(C(F)(F)F)cc2)[C@@H](C)CN([C@H](C)CO)C3=O)cc1`: -2.11% (inactive).
Same read-out and setting: next, `O=C(CCCN1C(=O)/C(=C\c2cccs2)SC1=S)Nc1ccc(O)cc1C(=O)O`: -9.83% (inactive); `O=C(CCN1C(=O)/C(=C/c2ccco2)SC1=S)Nc1ccc(C(=O)O)c(O)c1`: 48.7% (inactive); `O=C(CCCN1C(=O)/C(=C\c2ccccc2)SC1=S)Nc1ccc(O)cc1C(=O)O`: 20.6% (inactive).
Same read-out and setting: next, `O=C(CN1C(=O)/C(=C/c2ccco2)SC1=S)Nc1ccc(C(=O)O)c(O)c1`: 36.5% (inactive); `O=C(CN1C(=O)S/C(=C\c2cccs2)C1=O)Nc1ccc(C(=O)O)c(O)c1`: 15% (inactive); `O=C(CN1C(=O)S/C(=C\c2cccs2)C1=O)Nc1ccc(O)c(C(=O)O)c1`: 8.14% (inactive).
`Cc1ccc(/C=C2\SC(=S)N(CCC(=O)NNC(=O)c3ccc(O)cc3)C2=O)cc1`: the inhibition is -0.88% (inactive).
Same read-out and setting: the same measure for `O=C(CN1C(=O)S/C(=C\c2cccs2)C1=O)Nc1ccc(O)cc1C(=O)O`: 14.3% (inactive).
Regarding `CC(C)(CNC(=O)c1ccccc1F)CNC(=O)c1ccccc1F`, the inhibition was 3.07% (inactive).
As for `CC(C)OC(=O)N(C)C[C@H]1OCc2cnnn2CCCC(=O)N([C@H](C)CO)C[C@H]1C`, the inhibition is -3.41% (inactive).
Same read-out and setting: the same measure for `COc1ccc(C2=NS(=O)(=O)N(C)C(C(=O)NC3CCCCC3)=C2)cc1OC`: -5.5% (inactive); for `O=S(=O)(CCc1nc2ccccc2o1)c1ccc2ccccc2c1`: -2.77% (inactive); for `CC(Sc1nnc(COc2ccc(Cl)cc2)n1Cc1ccccc1)C(=O)O` (stereo not given): 0.73% (inactive).
Same read-out and setting: the same measure for `CCN(CC)C(=O)C1=C(C)N(CCC2=CCCCC2)C(=O)C(CC(=O)NCC2CCCCC2)C1` (stereo not given): -0.57% (inactive); for `O=[N+]([O-])c1cc(C(F)(F)F)cc([N+](=O)[O-])c1NN=C1CCCCC1`: -139% (inactive); for `CC1(C)CC(=O)C=C(NCc2ccc(C(=O)O)cc2)C1`: -7.73% (inactive).
In the case of `COc1ccc(CN2C(=O)C(C)Nc3ncnc(N4CCOCC4)c32)cc1` (stereo not given), the inhibition was -5.79% (inactive).
On the same count and under the same terms, next, `COc1ccc(S(=O)(=O)N(CCCN2CCOCC2)Cc2cccc3ccccc23)cc1`: 1.67% (inactive).
As for `CCN(CC)c1ccc(C(=C2C=CC(=[N+](CC)CC)C=C2)c2ccc(S(=O)(=O)O)cc2S(=O)(=O)[O-])cc1`, the inhibition is 1.48% (inactive).
For the molecule `CCN(CC)c1ccc(C(=C2C=CC(=[N+](CC)CC)C=C2)c2ccc(N(CC)CC)cc2)cc1`, the inhibition was 17% (inactive).
For the molecule `Cc1ccc2[nH]cc(CCNC(=O)c3ccc4c(c3)OCO4)c2c1`, the inhibition was 1.31% (inactive). Under setting [1], the inhibition is -1.82%.
Turning to `O=S(=O)(NCc1nnc2ccccn12)c1ccc(F)cc1`, the inhibition is -3.63% (inactive).
For the molecule `Cc1sc(N2C(=O)C3C4C=CC(C4)C3C2=O)c(C#N)c1C` (stereo not given), the inhibition is -2.18% (inactive).
Consider `CC(C)[C@H](NC(=O)c1c(F)cccc1F)C(=O)OCC(=O)NNC(=O)c1ccccc1`, for which the inhibition was -2.88% (inactive).
The same measure, in the same setting: next, `CN(C)c1ccc2c(O)cc(=O)n(C)c2c1`: 23.3% (inactive); `CN(C)c1ccc(Cc2ccc(N(C)C)cc2)cc1`: 4.45% (inactive).
The same measure, in the same setting: next, `COc1cc(NC(=O)c2cccs2)c(OC)cc1NC(=O)c1cccs1`: -7.78% (inactive); `CCC(C)N(C(=O)CSc1nc(C)nc2ccccc12)C1CCS(=O)(=O)C1` (stereo not given): -9.59% (inactive); `O=C(c1ccccc1)N1CCN(c2ccc(N3CCOCC3)nn2)CC1`: 0.74% (inactive).
Same read-out and setting: the same measure for `C[C@H](CO)N1C[C@H](C)[C@H](CN(C)C(=O)Nc2ccccc2)OCc2cnnn2CCCC1=O`: 1.65% (inactive); for `O=C1C=C(Nc2ccccc2O)c2ccccc2C1=O`: 19% (inactive); for `O=C1C=C(Nc2cccnc2)c2ccccc2C1=O`: 33.2% (inactive).
As to `CSc1nnc(C)c(=O)n1COC(=O)COc1ccc2ccccc2c1`, the inhibition was 3.64% (inactive).
Still for that read-out and setting: next, `COc1ccc(-c2c(C#Cc3ccc(N(C)C)cc3)c3ccccc3n2C)cc1`: 6.35% (inactive); `Cc1cc(-c2ccc([N+](=O)[O-])cc2)nc2ccccc12`: 0% (inactive); `Cc1nc2c(-c3ccccc3)c(C)nn2c(N)c1-c1ccccc1`: -5.49% (inactive).
The same measure, in the same setting: the same measure for `C[C@@]12C(=O)Nc3cc(F)c(F)cc3C(=O)N1[C@H]1c3cc(Cl)ccc3OC[C@@H]1[C@@H]2c1ccccc1`: 2.81% (inactive).
The same measure, in the same setting: the same measure for `Cc1cc(C)c2[nH]c(=O)c(C(c3nnnn3Cc3ccc4c(c3)OCO4)N3CCCCC3)cc2c1` (stereo not given): 9.03% (inactive).
As to `Cc1cc(C)c(NC(=O)CN2C(=O)NC3(CCCCC3)C2=O)c(C)c1`, the inhibition is -3.21% (inactive).
Still for that read-out and setting: next, `Cc1cccc(NC(=O)CN(C)S(=O)(=O)c2ccc(-c3ccc(=O)[nH]n3)s2)c1C`: -3.18% (inactive).
Still for that read-out and setting: the same measure for `CC(=O)CC(=O)NC1CCc2ccccc21` (stereo not given): -2.7% (inactive).
On the same count and under the same terms, the same measure for `CCOc1ccc(C(=O)c2ccccc2C(=O)O)cc1OCC`: -7.73% (inactive); for `CC1=CC(=O)C(C(C)C)=C/C1=N/OS(=O)(=O)c1ccccc1`: -4.66% (inactive); for `CC1(C)SC(=S)N(/N=C/c2ccccc2)C1N(O)C(=O)Nc1ccc([N+](=O)[O-])cc1` (stereo not given): -1.56% (inactive).
Regarding `CC(=O)N(C1=C(N2CCOCC2)C(=O)c2ccccc2C1=O)c1ccc(C(=O)O)cc1`, the inhibition was 24.1% (inactive).
The same measure, in the same setting: next, `CC(=O)N(c1ccccc1)C1CCCC1`: -5.78% (inactive); `CC(=O)N(C1=C(N)C(=O)c2ccccc2C1=O)c1ccccc1`: -4.08% (inactive).
Consider `COc1ccccc1N(C(C)=O)c1nc(C)cc(C)c1C#N`, for which the inhibition was -9.48% (inactive).
The same measure, in the same setting: the same measure for `CC(=O)N(C1=C(O)c2ccccc2C(=O)C1=O)C1CCCCC1`: 4.86% (inactive); for `COc1ccccc1N(/N=C1\Sc2ccccc2C1=O)C(C)=O`: 0.77% (inactive); for `CC(C)CCCN1C(Nc2ccccc2)=NC[C@@H]1C`: -8.02% (inactive).
Still for that read-out and setting: next, `O=C(COC(=O)/C=C/c1ccc(C(F)(F)F)cc1)NCc1ccco1`: 1.3% (inactive); `COc1ccccc1NC(=O)CN1C(=O)COc2ccc(S(=O)(=O)N3CCCCCC3)cc21`: -3.55% (inactive).
On the same count and under the same terms, the same measure for `COc1cccc(C(=O)Nn2c(-c3cccs3)nc3ccccc3c2=O)c1OC`: -3.56% (inactive); for `O=C(NCc1ccccn1)c1ccc(Cn2cc(C(F)(F)F)ccc2=O)cc1`: -5.74% (inactive).
As to `Cn1c(=O)c2c(ncn2CC(=O)N2CCc3ccccc3C2)n(C)c1=O`, the inhibition is -0.55% (inactive).
Still for that read-out and setting: next, `CCc1ccc([C@@H]2CC=C(C(=O)O)[C@H](c3ccccc3)N2S(=O)(=O)c2ccc(C)cc2)cc1`: 15.1% (inactive); `CCc1ccc([C@@H]2CC=C(C(=O)O)[C@H](c3ccc(F)cc3)N2S(=O)(=O)c2ccc(C)cc2)cc1`: 15.9% (inactive).
Turning to `CCCC[C@@H]1C=C(C(=O)O)[C@H](c2ccc(Cl)cc2)N1S(=O)(=O)c1ccc(C)cc1`, the inhibition was 9.27% (inactive). Also, under setting [1], the inhibition stood at 1.23%.
Turning to `CCCCC[C@@H]1C=C(C(=O)O)[C@H](c2ccc(C)cc2)N1S(=O)(=O)c1ccc(C)cc1`, the inhibition is 10.4% (inactive).
On to `Cc1ccc([C@H]2C(C(=O)O)=CC[C@@H](c3ccc(Cl)cc3)N2S(=O)(=O)c2ccc(C)cc2)cc1`, for which the inhibition was 23.2% (inactive). Also, the inhibition under setting [1] was found to be 7.95%.
In the case of `Cc1ccc(S(=O)(=O)N2[C@@H](c3ccccc3)C(C(=O)O)=CC[C@H]2c2ccc(Cl)cc2)cc1`, the inhibition is 13.2% (inactive).
The same measure, in the same setting: next, `Cn1ncc([N+](=O)[O-])c1C(=O)Nc1cccc2ccccc12`: -4.99% (inactive); `CC(C)CN(C(=O)COC(=O)CCCc1c[nH]c2ccccc12)c1c(N)n(Cc2ccccc2)c(=O)[nH]c1=O`: 1.62% (inactive).
Regarding `Clc1ccc(OCCn2cnc(Cl)c2Cl)cc1`, the inhibition was 2.87% (inactive).
For the molecule `Cc1cccn2cc(CCNC(=O)c3ccc(Br)o3)nc12`, the inhibition is 3.48% (inactive).
Same read-out and setting: next, `O=C1COCCOCCOCCOCC(=O)NCCN1`: -2.15% (inactive).
Take `CCOC(=O)C1=CN(Cc2ccco2)S(=O)(=O)N(C)C1c1ccc(C(F)(F)F)cc1` (stereo not given): the inhibition was -11.6% (inactive). Moreover, the inhibition under setting [1] is -0.605%.

One may read the inhibition as the change of the read-out against control, counted positive when it falls.
